We go through 40 molecules from PubChem BioAssay (Tox21).

Inconclusive results are not listed. Active and inactive are the calls of the source. Calls come from the whole dose curve; as a rule, active = well fitted activation curve with a large enough effect in the repeat runs; inconclusive = weak or mixed curves; inactive = flat fitted curve, though single readings scatter. Where a SMILES comes first, the peptide text is derived from it. [ ]: non-standard residue; d: D form. pGlu = O=C1CC[C@@H](C(=O)O)N1
% is set by controls: 0 for no effect and ±100 for the full control effect.

This experiment is described as follows: A CellTox Green Cytotoxicity Assay to monitor cytotoxicity in HEK293 cells - 40 hour (AID 1224871). Note: nearly all actives have a fitted effect of over 45% in size. The conditions noted are these: CellTox Green fluorescence; series mostly up to 76.8 µM; cytotoxicity increase: at the top concentration. The source says: National Center for Advancing Translational Sciences [NCATS]
NIH Chemical Genomics Center [NCGC]
U.S. Environmental Protection Agency [EPA]
National Institutes of Environmental Health Sciences [NIEHS]
National Toxicology Program [NTP]
Cell-based models are critical for drug discovery. Determining the natural cytotoxic effects resulting from test compounds is an essential research activity. A CellTox Green Cytotoxicity Assay to monitor cytotoxicity in real time of continues cell culture during 40 hours of the compound treatment was used to screen Tox21 10K library compounds in Hek293 cells. CellTox Green Cytotoxicity Assay is a nonlytic, homogeneous, biofluorescent method to measure cytotoxicity in cell culture after experimental manipulation. The assay system uses a proprietary asymmetric cyanine dye that is excluded from viable cells but preferentially stains the dead cell's DNA. […] Viable cells produce no appreciable increases in fluorescence. Therefore, the fluorescence signal produced by the binding interaction with dead cell DNA is proportional to cytotoxicity.
The mixture of Hek293 cell suspension and reagents were dispensed at 600cells/6 ul/well in 1536-well tissue culture treated black solid bottom plates using a Multidrop dispenser. After the assay plates were incubated at a 37 C/5% CO2 incubator for 5 hours, 23 nL of compounds dissolved in DMSO, positive and negative controls was transferred to the assay plate by a pintool work station. The plates were incubated at 37 C for 40 hours. The fluorescence intensity were measured at 0h, 8h, 16h, 24h, 32h and 40h time points using ViewLux plate reader during compound treatment.
On to `CC[N+](CC)(CC(=O)Nc1c(C)cccc1C)Cc1ccccc1` (tested in a mixture with another compound), for which the “cytotoxicity increase” value is -9.33% [at 35.3 µM] (inactive).
Consider `CN(C)C(=O)Oc1cccc([N+](C)(C)C)c1`, for which the “cytotoxicity increase” value was -15.5% [at 35.3 µM] (inactive).
For the molecule `NC(=O)NC1N=C([O][Al])NC1=O` (stereo not given), the “cytotoxicity increase” value was 9.12% [at 35.3 µM] (inactive).
With `COc1ccccc1OCC1CNC(=O)O1` (stereo not given) the figure was -0.697% [at 35.3 µM] (inactive); with `CCO[Si](OCC)(OCC)c1ccccc1`, -3.27% (inactive); with `NCCCC[C@H](N[C@@H](CCc1ccccc1)C(=O)O)C(=O)N1CCC[C@H]1C(=O)O`, -0.115% [at 35.3 µM] (inactive).
With `O=[N+]([O-])c1cncn1CCN1CCOCC1` the figure was -17.4% [at 35.3 µM] (inactive).
Regarding `CC[N+](C)(CC)CCOC(=O)C1c2ccccc2Oc2ccccc21`, the “cytotoxicity increase” value is 6.48% [at 35.3 µM] (inactive).
With `CCOC(=O)C(=O)CCCCCCl`, the “cytotoxicity increase” value was -14.2% [at 35.3 µM] (inactive).
With `CCNC(=O)[C@@H]1CCCN1C(=O)[C@H](CCCN=C(N)N)NC(=O)[C@H](CC(C)C)NC(=O)CNC(=O)[C@H](Cc1ccc(O)cc1)NC(=O)[C@H](CO)NC(=O)[C@H](Cc1c[nH]c2ccccc12)NC(=O)[C@H](Cc1cnc[nH]1)NC(=O)[C@@H]1CCC(=O)N1` ([pGlu]HWSYGLRP-NHEt), the “cytotoxicity increase” value was -15.5% [at 35.3 µM] (inactive).
The figure for `O=C1c2ccccc2C(=O)c2cc(O)ccc21` is -43.1% (inactive); for `CC1=NS(=O)(=O)c2cc(Cl)ccc2N1` it is -9.68% [at 35.3 µM] (inactive); for `CN(C)CCCN(C)CCCN(C)C` it is -8.84% (inactive).
With `CCCCc1ccc2c(n1)[C@@H](c1ccc(OC)cc1C[C@H](C)C(=O)O)[C@H](C(=O)O)[C@H]2c1ccc2c(c1)OCO2` the figure was -11.8% (inactive); with `CC(C)c1ccc2ncccc2c1`, 0.451% (inactive).
The figure for `O=C(O)c1cc(C(=O)O)cc(C(=O)O)c1` is 16.3% (inactive).
Regarding `CC1(C)[C@@H]2CC[C@@]1(C)[C@H](O)C2`, the “cytotoxicity increase” value is -16.8% (inactive).
Turning to `NC(N)=NCCN1CCCCCCC1`, the cytotoxicity increase was 1.15% [at 0.29 µM] (inactive).
Consider `Cc1ccc(C(=O)Nc2ccc(S(=O)(=O)O)c3cc(S(=O)(=O)O)cc(S(=O)(=O)O)c23)cc1NC(=O)c1cccc(NC(=O)Nc2cccc(C(=O)Nc3cc(C(=O)Nc4ccc(S(=O)(=O)O)c5cc(S(=O)(=O)O)cc(S(=O)(=O)O)c45)ccc3C)c2)c1`, for which the “cytotoxicity increase” value is 5.35% [at 35.3 µM] (inactive).
The figure for `CC(C)C(=O)OC(=O)C(C)C` is -12.1% (inactive); for `CC(=O)NC(=O)c1ccccc1O` it is -6.6% [at 35.3 µM] (inactive); for `CCOC(=O)C1=NOC(c2ccccc2)(c2ccccc2)C1` it is 0.0363% (inactive).
With `C[N+](C)(CCOc1ccccc1)Cc1cccs1` the figure was -16.8% [at 35.3 µM] (inactive); with `CC(C#N)(CCC(=O)O)N=NC(C)(C#N)CCC(=O)O` (stereo not given), -9.76% (inactive).
The figure for `CCN[C@@H]1C[C@H](N)[C@@H](OC2OC(CN)=CCC2N)[C@H](O)[C@H]1O[C@H]1OC[C@](C)(O)[C@H](NC)[C@H]1O` (stereo not given in full) is 6.9% [at 0.29 µM] (inactive).
For the molecule `CCC(C)(CCCC(C)C)OC(C)=O` (stereo not given), the “cytotoxicity increase” value is -2.76% (inactive).
In the case of `O=C(c1ccccc1)C1(O)CCCCC1`, the “cytotoxicity increase” value was 25.1% (inactive).
As for `C[C@@H]1CCC[C@H](C)N1`, the “cytotoxicity increase” value is -30.1% [at 35.3 µM] (inactive).
For `CC1=NN(c2cccc(S(=O)(=O)O)c2)C(=O)C1`, the “cytotoxicity increase” value is 14.9% (inactive).
The figure for `COc1ccnc(CS(=O)c2nc3cc(OC(F)F)ccc3[nH]2)c1OC` (stereo not given) is -14.9% (inactive); for `O=Cc1cccc(Br)c1` it is 6.84% (inactive); for `Nc1ccn([C@@H]2O[C@H](CO)[C@@H](O)C2(F)F)c(=O)n1` it is -0.183% [at 35.3 µM] (inactive).
With `CCCCS(=O)(=O)N[C@@H](Cc1ccc(OCCCCC2CCNCC2)cc1)C(=O)O`, the “cytotoxicity increase” value was 0.837% [at 35.3 µM] (inactive).
With `COc1c(N2CCNC(C)C2)c(F)cc2c(=O)c(C(=O)O)cn(C3CC3)c12` (stereo not given) the figure was 5.47% [at 35.3 µM] (inactive).
For `CC1=CCC(O)(C(C)C)CC1` (stereo not given), the “cytotoxicity increase” value is -31.1% (inactive).
Turning to `CC12CCC(C(=O)C1=O)C2(C)C` (stereo not given), the “cytotoxicity increase” value was 0.156% (inactive).
Take `COCCOC[C@H](CC1(C(=O)NC2CCC(C(=O)O)CC2)CCCC1)C(=O)Oc1ccc2c(c1)CCC2` (stereo not given in full): the “cytotoxicity increase” value was -1.54% (inactive).
With `Cc1ccccc1N=C(N)N=C(N)N`, the “cytotoxicity increase” value was -8.74% (inactive).
With `CCCOC(=O)CC` the figure was 0.865% (inactive); with `CN1CCN(c2cc3c(nn2)Oc2ccccc2N3C)CC1`, -14.2% [at 15.8 µM] (inactive).
